Compound activity (PubChem)
POLI inh = DNA polymerase iota (human) inhibition; Q9UNA4; Pol iota fluorescent replication assay, 10 min; Potency, µM (highest dose often 115 µM), for inactives: at the highest dose activity, negative = inhibition, hits mostly inhibitors; 390,000 tested, 1% active; AID 588590
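Pol iota at 10 nM preincubated 15 min with compounds at room temperature; reaction started with fluorescent substrate, 50 nM final. Fluorescence read kinetically at 0 and 10 min; buffer-only wells as negative control.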
Pol beta inh = DNA polymerase beta (human) inhibition; P06746; Pol beta primer extension/strand displacement, fluorescence kinetic; Potency, µM (series often up to 114 µM), inactives show top-dose activity change, negative = inhibition, actives largely listed as inhibitors; 340,000 tested, 1.3% active; AID 485314; note: % is set by controls: 0 for no effect and ±100 for the full control effect
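Kinetic readout of DNA synthesis with strand displacement by Pol beta. Compound and 10 nM enzyme sit 15 min at room temperature; 50 nM substrate starts the reaction, read immediately and at 10 min.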
WRN inhibitor = inhibitors of human WRN helicase; AID 651768; Potency, µM (highest dose often 114 µM), without a hit: at the top dose activity change, negative = inhibition, actives largely listed as inhibitors; WRN helicase unwinding, fluorescent forked duplex, kinetic; Q14191; 360,000 tested, 0.46% active; note: % is set by controls: 0 for no effect and ±100 for the full control effect; nearly all actives have a fitted effect of over 55% in size
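Screening of the MLSMR collection measured strand separation of a quenched forked DNA duplex (100 nM) by 20 nM WRN with 2 mM ATP, all final. Compounds were preincubated with enzyme 15 min at room temperature.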
POLH inh = inhibitors of human DNA polymerase eta | Potency, µM (series often up to 114 µM), without a hit: at the top dose activity change, negative = inhibition, most hits filed as inhibitors | recombinant Pol eta, fluorescent DNA replication assay | AID 588591 | 390,000 tested, 1.2% active | Q9Y253; note: % is set by controls: 0 for no effect and ±100 for the full control effect
Target sequence (Q9Y253 whole entry, looked up): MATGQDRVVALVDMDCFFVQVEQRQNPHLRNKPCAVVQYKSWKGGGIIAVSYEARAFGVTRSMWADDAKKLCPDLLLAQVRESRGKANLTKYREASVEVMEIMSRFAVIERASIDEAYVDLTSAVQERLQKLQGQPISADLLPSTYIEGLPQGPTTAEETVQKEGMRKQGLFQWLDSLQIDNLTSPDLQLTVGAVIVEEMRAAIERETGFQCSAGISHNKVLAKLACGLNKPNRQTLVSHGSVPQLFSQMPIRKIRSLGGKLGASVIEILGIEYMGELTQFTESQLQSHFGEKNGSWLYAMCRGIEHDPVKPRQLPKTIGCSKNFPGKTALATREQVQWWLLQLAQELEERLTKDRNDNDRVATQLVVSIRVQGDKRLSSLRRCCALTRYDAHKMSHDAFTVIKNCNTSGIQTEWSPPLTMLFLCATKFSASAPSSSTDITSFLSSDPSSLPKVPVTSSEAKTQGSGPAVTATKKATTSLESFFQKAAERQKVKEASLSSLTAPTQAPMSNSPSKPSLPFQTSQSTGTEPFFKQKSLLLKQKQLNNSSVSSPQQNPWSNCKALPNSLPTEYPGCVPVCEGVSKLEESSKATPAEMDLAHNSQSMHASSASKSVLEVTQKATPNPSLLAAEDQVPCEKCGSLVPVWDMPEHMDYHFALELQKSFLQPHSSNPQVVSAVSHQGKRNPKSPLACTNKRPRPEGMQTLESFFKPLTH
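Pol eta at 10 nM preincubated with compounds 15 min at room temperature; reaction started with fluorescent substrate (50 nM final) and read kinetically at 0 and 10 min.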
Pol kappa inh = blocks human DNA polymerase kappa activity; Q9UBT6; purified Pol kappa, fluorescent DNA synthesis assay, 10 min; Potency, µM (titrated, usually from 107 µM), for the others: at the top dose activity, negative = inhibition, actives largely listed as inhibitors; 400,000 tested, 0.53% active; note: % is set by controls: 0 for no effect and ±100 for the full control effect
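Enzyme at 10 nM met test compounds for 15 min at room temperature. Substrate addition (50 nM final) began the reaction, which was monitored by fluorescence at 0 and 10 min.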
Starred values were filed as active, the others as inactive; ? = inconclusive; · = no result given; [ ] = another dose, or the depositor's remark. A selection: hits, their analogues and other compounds. The true share with any hit is near 2.3%. Calls come from the whole dose curve; as a rule, active = well fitted curve in the direction sought with a large enough effect; inconclusive = small, poorly fitted or top-dose-only effect, or another doubt; inactive = no such curve, though single readings can be large; an effect the other way counts as inactive or inconclusive. Potency is the fitted concentration of half-maximal effect.

SMILES	POLI inh	Pol beta inh	WRN inhibitor	POLH inh	Pol kappa inh
CCOC(=O)c1cc(-c2ccccc2)n(CCCC(=O)Nc2cc(C)ccc2OC)c1C	-14%	0%	·	5%	-9%[60.1 µM]
CCC[C@H](NC(C)=O)C(=O)N[C@H]1CC(=O)ONCCCC[C@@H](C(N)=O)NC(=O)[C@H](Cc2c[nH]c3ccccc23)NC(=O)[C@H](CCCN=C(N)N)NC(=O)[C@@H](Cc2ccc3ccccc3c2)NC(=O)[C@H](Cc2cnc[nH]2)NC1=O	·	·	·	·	12%[60.1 µM]
COc1ccc(S(=O)(=O)N(CCc2ccccc2)CC(=O)Nc2cc(Cl)ccc2C)cc1	89µM*	-26%	·	-24%	?
O=C(CSc1nc2nc(-c3cccs3)cc(C(F)(F)F)c2c(=O)[nH]1)Nc1ccc(F)c(F)c1	?	28µM*	?	32µM*	?
COc1ccc(C(=O)Nc2c(N)nc(SCC(=O)Nc3ccc(NC(C)=O)cc3)[nH]c2=O)cc1OC	79µM*	?	-22%	?	?
COc1ccc2c(c1)c(=O)oc1cc(OCC(=O)NC3CC3)ccc12	-51%	?	-4%	?	-37%
CS(=O)(=O)N1N=C(c2ccccc2)CC1c1ccc2c(c1)OCO2 (stereo unspecified)	-1%	?	?	32µM*	-6%
COc1ccc(NC(=O)CSc2nc(O)cc(=O)n2-c2ccccc2)cc1	79µM*	?	3%[11.6 µM]	-9%	-22%
Nc1nc(SCC(=O)N2N=C3/C(=C\c4ccco4)CCCC3C2c2ccco2)n[nH]1 (stereo unspecified)	40µM*	·	-2%[11.6 µM]	?	-32%
Cc1ccc(NC2=CC(=O)C(=O)c3ccccc32)cc1	11µM*	?	-7%[57.1 µM]	79µM*	-7%
Cc1nc(S/C(=C/c2ccc(-c3ccc(Cl)cc3)o2)C(=O)O)n[nH]1	-5%	18%	-18%	25µM*	-21%
Cc1ccc(CN2CCN(C3CCN(S(=O)(=O)c4ccc(C)cc4)CC3)C(=O)C2=O)cc1	39%	-3%	·	-21%	-7%
CN(C)C1C(=O)C(C(N)=O)=C(O)[C@@]2(O)C(=O)C3=C(O)c4c(O)ccc(Cl)c4C(O)[C@H]3C[C@@H]12 (stereo partly specified)	·	·	·	·	-14%[60.1 µM]
CCOC(=O)C1=C(C)NC(C)=C(C(=O)OCC)C1c1ccco1	3%	38%	-2%	2%	-6%
C=C1NN(Cc2ccccc2)C(=O)N1c1ccc(OCc2ccccc2)cc1	0%	·	·	·	1%
O=C(N/N=C/c1ccoc1)c1ccccc1	?	20µM*	-20%	?	-38%
COc1ccccc1N1CCN(C(=O)N2CCOCC2)CC1	89µM*	-22%	4%	0%	-9%
CC(=O)ON(C(C)=O)c1ccc(/C=C2/C=Cc3ccccc32)cc1	8%	·	·	·	-12%
CN(C)c1ccc(C=O)c(Cl)c1	8%	·	·	·	-10%
COc1cc(/C=N\NC(=O)c2ccc(-c3ccccc3)cc2)cc(Br)c1O	?	40µM*	-29%	?	-39%
CN1C(=O)c2ccccc2Sc2ccc(NC(=O)N3CCN(c4ccc(F)cc4)CC3)cc21	-19%	4%	·	5%	-19%
N#CC(=C(/N)Sc1ccccc1N)/C(C#N)=C(\N)Sc1ccccc1N	·	·	·	·	-1%[19.4 µM]
O=C(O)c1cc(N/N=C/C=C/c2ccccc2)ccc1Cl	-9%	?	-13%	-13%	-10%
O=C(CCCN1C(=O)/C(=C/c2ccccc2Cl)SC1=S)NCCCN1CCOCC1	?	3%	89µM*	-1%	-3%
COc1cccc(CN2Cc3cccc4c3[C@H](C=CC4)CC2=O)c1	-12%	·	·	·	-19%
SMILES	POLI inh	Pol beta inh	WRN inhibitor	POLH inh	Pol kappa inh
CC(=C1SC(=S)NC1=O)c1ccccc1	89µM*	·	-11%[11.6 µM]	3%	-10%
O=C(O)c1c2cc(Br)ccc2nc2[nH]c(=O)[nH]c(=O)c12	21%	·	0%	-4%	-14%
COc1ccccc1CNC(=O)C1CCN(S(=O)(=O)c2ccc3nc4c(c(C(=O)O)c3c2)CCCC4)CC1	79µM*	-24%	-18%[11.6 µM]	?	-26%
COc1cc(C(Nc2ccccn2)c2ccc3ccc(C)nc3c2O)cc(OC)c1O (stereo unspecified)	12%	6%	32µM*	-17%	-15%
OC[C@H]1O[C@@H](OC[C@H]2O[C@@H](O)[C@H](O)[C@@H](O)[C@@H]2O)[C@H](O)[C@@H](O)[C@@H]1O	·	·	·	·	-8%[19.4 µM]
Cc1nn(-c2ccccc2)c2nc(N)c(C#N)c(-c3ccc(O)c(O)c3)c12	?	?	-10%[11.6 µM]	50µM*	-3%
CCOC(=O)C1=C(O)/C(=C/c2ccccn2)SC1=Nc1ccc(Cl)cc1	3%	27%	-12%	-5%	-2%
Cc1ccc(S(=O)(=O)N2CCN(c3nc(-c4ncco4)nc4ccccc34)CC2)cc1	-15%	·	·	·	-19%
CCCCNC(=O)c1sc(=S)n2c1[nH]c(=O)c1ccc(C(=O)NCCc3ccc(OC)c(OC)c3)cc12	14µM*	?	-17%	18µM*	?
CSC1=NSC2=NC(=O)/C(=C/c3coc4ccc(O)cc4c3=O)C(=N)N12	?	25µM*	45µM*	3.2µM*	40µM*
Cc1[nH]n(-c2ccccc2)c(=O)c1C=Nc1ccc(S(=O)(=O)N=C(N)N)cc1	50µM*	21%	-6%[11.6 µM]	?	6%
COc1ccccc1C(=O)Nc1ccc(S(=O)(=O)N2CCc3ccccc32)cc1	-2%	5%	-2%	2%	-4%
Cc1ccc(C(=O)NCc2ccccc2)cc1NC(=O)c1nsc2ccccc12	?	-22%	·	?	-9%[60.1 µM]
Cc1ccc(NC(=O)CS(=O)CC(=O)NC(C)CCc2ccco2)cc1Cl (stereo unspecified)	-39%	32µM*	-14%	?	-29%
Nc1nc(=S)ss1	28µM*	·	-31%	-2%	-12%
O=[N+]([O-])c1ccc(/C=N/Nc2nc(-c3ccccc3)c3cc(Br)ccc3n2)o1	-1%	10%	-5%	?	-7%
CCOc1ccc(-c2nnc(SCc3nc4ccccc4[nH]3)n2N)cc1	?	50µM*	-5%	-6%	0%
CC(=O)N1CCc2cc(S(=O)(=O)NC(C(=O)NC(C)c3ccccc3)C(C)C)ccc21 (stereo unspecified)	40%	-23%	11%	-4%	-2%
C=CSc1sc(Cl)c(N(CC)CC)c1[N+](=O)[O-]	?	20µM*	-23%	?	-7%
Cc1ccc(C)n1-c1ccc(C(=O)NCC2CCCO2)cc1 (stereo unspecified)	?	40µM*	-10%	?	-13%
CC1OC(OCC2OC(Oc3c(-c4ccc(O)c(O)c4)oc4cc(O)cc(O)c4c3=O)C(O)C(O)C2O)C(O)C(O)C1O (stereo unspecified)	·	·	·	·	6.3µM*
Cn1c(=O)c2c(-c3ccc(Cl)cc3)n(Cc3ccc(Cl)cc3)cc2n(C)c1=O	?	?	·	-4%	14%
